# Experimental data: PubChem BioAssay (EPA / NIEHS)
# The source made the active and inactive calls. The calls were made as follows: active = hit-call score of the fitted dose curve at least 0.9, where 1 is the maximum; inactive = score below 0.9.
# Columns and labels:
# [1] = molecular target: Bile acid receptor (Homo sapiens) (UniProt Q96RI1); experiment: ATG_IR1_CIS: Attagene CIS-FACTORIAL HepG2 Assay for human Nuclear Receptor Subfamily 1 Group H Member 4 (NR1H4), IR1 submotif (AID 2282946); conditions: IR1 reporter transcription, actives raise or lower the signal
# Method in brief: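 Readout: reporter transcript levels by RT-PCR with fluorescent capillary electrophoresis, from HepG2 cells transiently transfected with multiplexed cis-regulated reporters and dosed 24 h. Gain- or loss-of-signal fitted versus DMSO negative control.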
# [2] = ATG_GRE_CIS: Attagene CIS-FACTORIAL HepG2 Assay for human Glucocorticoid Response Elements (GRE) (AID 2282947); conditions: HepG2 GRE cis-reporter, Attagene multiplex mRNA; actives raise or lower the signal
# Method in brief: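 HepG2, transient cis-reporter transfection, 24 h. Reporter mRNA: RT-PCR then CE, fluorescence. Fit both directions vs DMSO.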
# [3] = ATG_ISRE_CIS: Attagene CIS-FACTORIAL HepG2 Assay for human Interferon Regulatory Factor 1 (IRF1) binding to an Interferon-Stimulated Response Element (ISRE) (AID 2282948); conditions: HepG2 ISRE cis-reporter (Attagene), mRNA transcription readout; actives raise or lower the signal
# Method in brief: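 Read-out: fluorescent RT-PCR products resolved by capillary electrophoresis, reporting endogenous transcription factor activity via ISRE-driven reporter mRNA in transfected HepG2 cells dosed for 24 h; gain or loss fitted relative to DMSO.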
# [4] = ATG_M_32_CIS: Attagene CIS-FACTORIAL HepG2 Assay for M32 Transcription Factor (Internal Marker) (AID 2282949); conditions: HepG2 Attagene cis-factorial M32 reporter, mRNA; actives raise or lower the signal;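 also: background control marker of the multiplexed CIS panel rather than a real target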
# Method in brief: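 Using DMSO as baseline, bidirectional curve fits were applied to reporter mRNA signals. These came from transiently transfected HepG2 cells exposed for 24 h, with RNA analysed by RT-PCR, FAM primer extension, HpaI digestion and CE.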
# [5] = ATG_M_06_CIS: Attagene CIS-FACTORIAL HepG2 Assay for M06 Transcription Factor (Internal Marker) (AID 2282950); conditions: HepG2 Attagene CIS-FACTORIAL M06 internal marker reporter; actives raise or lower the signal
# Method in brief: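 HepG2 liver cells, 24 h exposure. Reporter transcripts from transfected cis-element constructs quantified by RT-PCR/capillary electrophoresis fluorescence. Bidirectional curve fit against DMSO.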
# [6] = molecular target: Hypoxia-inducible factor 1-alpha (Homo sapiens) (UniProt Q16665); experiment: ATG_HIF1a_CIS: Attagene CIS-FACTORIAL HepG2 Assay for human Hypoxia Inducible Factor 1 (HIF1A) (AID 2282951); conditions: HepG2 Attagene cis-factorial HIF1a reporter transcription; actives raise or lower the signal
# Method in brief: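 In this multiplexed cell assay, HepG2 cells bearing transfected cis reporters are dosed for 24 h and reporter mRNA is read by RT-PCR plus capillary electrophoresis; signal increases and decreases are both scored against DMSO.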
# [7] = molecular target: Hepatocyte nuclear factor 6 (Homo sapiens) (UniProt Q9UBC0); experiment: ATG_HNF6_CIS: Attagene CIS-FACTORIAL HepG2 Assay for human Hepatocyte Nuclear Factor 6 (HNF6) (AID 2282952); conditions: HepG2 Attagene cis-factorial HNF6 reporter transcription; actives raise or lower the signal
# Method in brief: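 First, HepG2 cells were transfected with the multiplexed cis reporter library and dosed with chemical for 24 h. Next, RNA was reverse-transcribed, PCR-amplified and fluorescently labelled. Finally, HpaI-digested fragments were read by capillary electrophoresis.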
# [8] = molecular target: Heat shock factor protein 1 (Homo sapiens) (UniProt Q00613); experiment: ATG_HSE_CIS: Attagene CIS-FACTORIAL HepG2 Assay for human Heat Shock Transcription Factor 1 (HSE) (AID 2282953); conditions: HepG2 HSE cis-reporter, Attagene RNA transcription; actives raise or lower the signal
# Method in brief: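 Endogenous transcription factor activity captured via cis-promoter reporter units transfected into HepG2; treatment lasted 24 h. Fluorescence intensity of reporter fragments analysed with bidirectional curve fitting, DMSO baseline.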
# [9] = ATG_MRE_CIS: Attagene CIS-FACTORIAL HepG2 Assay for human Metal Responsive Element (MRE) (AID 2282954); conditions: HepG2 MRE cis-reporter transcription, Attagene multiplex; actives raise or lower the signal
# Method in brief: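 Readout: capillary electrophoresis of 6-FAM-labelled, HpaI-digested RT-PCR reporter products. System: HepG2 cells carrying transient multiplexed cis reporters, dosed 24 h. Analysis: bidirectional fit, DMSO baseline.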
# [10] = ATG_PBREM_CIS: Attagene CIS-FACTORIAL HepG2 Assay for human Phenobarbital-responsive Enhancer Module (PBREM) (AID 2282955); conditions: HepG2 PBREM cis-reporter, Attagene multiplexed transcription; actives raise or lower the signal
# Method in brief: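 After a 24 h incubation with test chemical, transfected HepG2 cells yield total RNA; reporter-specific RT-PCR products are fluorescently labelled, HpaI-digested and resolved by capillary electrophoresis against ROX size standards.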
# [11] = molecular target: Paired box protein Pax-6 (Homo sapiens) (UniProt P26367); experiment: ATG_Pax6_CIS: Attagene CIS-FACTORIAL HepG2 Assay for human Paired Box 6 (PAX6) (AID 2282956); conditions: HepG2 CIS-FACTORIAL PAX6 reporter transcription, RNA readout; actives raise or lower the signal
# Method in brief: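 Readout: reporter transcript fluorescence after RT-PCR and capillary electrophoresis. Cells: HepG2, transiently transfected with cis-regulated MRTUs. Exposure 24 h. Gain or loss of signal fitted bidirectionally relative to DMSO.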
# [12] = ATG_PXRE_CIS: Attagene CIS-FACTORIAL HepG2 Assay for human Pregnane X Receptor Element (PXRE) (AID 2282957); conditions: HepG2 Attagene CIS-FACTORIAL PXRE reporter, mRNA; actives raise or lower the signal
# Method in brief: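 After a 24 h chemical incubation, total RNA from transfected HepG2 cells was reverse-transcribed and reporter cDNA amplified, FAM-labeled, HpaI-digested and sized by capillary electrophoresis. DMSO served as baseline for bidirectional curve fitting.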
# [13] = ATG_PPRE_CIS: Attagene CIS-FACTORIAL HepG2 Assay for human Peroxisome Proliferator-activated Response Element (PPRE) (AID 2282958); conditions: HepG2 PPRE cis-element reporter, Attagene transcription factor profiling; actives raise or lower the signal
# Method in brief: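 Multiplexed reporter transcription units under cis-regulatory promoters were transfected into HepG2 cells to capture endogenous factor activity. A 24 h incubation preceded RNA isolation and fluorescent RT-PCR fragment analysis.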
# [14] = ATG_RORE_CIS: Attagene CIS-FACTORIAL HepG2 Assay for human RAR-related Orphan Receptor Element (RORE) (AID 2282959); conditions: HepG2 Attagene cis-factorial RORE reporter, mRNA; actives raise or lower the signal
# Method in brief: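 Fluorescence intensity of reporter-specific cDNA fragments, separated by capillary electrophoresis, gives the signal. Source: HepG2 liver cells transiently transfected with cis-element reporters and exposed 24 h; DMSO-normalized bidirectional fit.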
# [15] = ATG_Sox_CIS: Attagene CIS-FACTORIAL HepG2 Assay for human SRY-box transcription factor (SOX) (AID 2282960); conditions: HepG2 Attagene cis-factorial SOX reporter, mRNA; actives raise or lower the signal
# Method in brief: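 After 24 h of chemical treatment, transfected HepG2 reporter cells are lysed for total RNA. Transcript levels come from RT-PCR with labelled primer extension and capillary electrophoresis, analysed bidirectionally versus DMSO.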
# [16] = molecular target: Transcription factor Sp1 (Homo sapiens) (UniProt P08047); experiment: ATG_Sp1_CIS: Attagene CIS-FACTORIAL HepG2 Assay for human Specificity Protein 1 (Sp1) (AID 2282961); conditions: HepG2 Sp1 cis-reporter transcription, actives raise or lower the signal
# Method in brief: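 Sp1-driven reporter mRNA, read as capillary electrophoresis fluorescence after RT-PCR, in transiently transfected HepG2 cells dosed for 24 h; signal change in either direction relative to DMSO.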
# [17] = ATG_SREBP_CIS: Attagene CIS-FACTORIAL HepG2 Assay for human Sterol Regulatory Element Binding (SREBP) (AID 2282962); conditions: HepG2 Attagene cis-factorial SREBP reporter, mRNA; actives raise or lower the signal
# Method in brief: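 Readout: fluorescent reporter-transcript peaks resolved by capillary electrophoresis after RT-PCR. Cells were human HepG2 carrying transfected cis-promoter reporter constructs, dosed for 24 h. Gain or loss of signal was fitted against DMSO controls.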
# [18] = molecular target: Signal transducer and activator of transcription 3 (Homo sapiens) (UniProt P40763); experiment: ATG_STAT3_CIS: Attagene CIS-FACTORIAL HepG2 Assay for human Signal Transducer and Activator of Transcription 3 (STAT3) (AID 2282963); conditions: HepG2, Attagene cis-factorial STAT3 reporter transcription; actives raise or lower the signal
# Method in brief: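 Uses human liver HepG2 transiently carrying cis-regulated reporter transcription units. Following 24 h dosing, reporter mRNA induction was detected by RT-PCR and capillary electrophoresis, analysed bidirectionally versus DMSO.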
# [19] = ATG_TA_CIS: Attagene CIS-FACTORIAL HepG2 Assay for human TA Basal Promoter (AID 2282964); conditions: HepG2 Attagene CIS-factorial TA basal promoter reporter; actives raise or lower the signal
# Method in brief: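 Fluorescence from labelled RT-PCR reporter fragments, separated by capillary electrophoresis, gives the signal. Cells: HepG2 transiently carrying multiple reporter units, 24 h chemical dosing. Gain or loss relative to DMSO.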
# [20] = ATG_TCF_b_cat_CIS: Attagene CIS-FACTORIAL HepG2 Assay for human T-Cell-Factor with beta-catenin (TCF/b-cat) (AID 2282965); conditions: HepG2 TCF/beta-catenin cis-reporter transcription, actives raise or lower the signal
# Method in brief: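 Using capillary electrophoresis as the read-out, labelled reporter cDNA fragments from transiently transfected HepG2 were sized and quantified. Exposure lasted 24 hours; activity in either direction was referenced to DMSO.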
# Sequence of Paired box protein Pax-6 (Homo sapiens) (P26367 whole entry, looked up): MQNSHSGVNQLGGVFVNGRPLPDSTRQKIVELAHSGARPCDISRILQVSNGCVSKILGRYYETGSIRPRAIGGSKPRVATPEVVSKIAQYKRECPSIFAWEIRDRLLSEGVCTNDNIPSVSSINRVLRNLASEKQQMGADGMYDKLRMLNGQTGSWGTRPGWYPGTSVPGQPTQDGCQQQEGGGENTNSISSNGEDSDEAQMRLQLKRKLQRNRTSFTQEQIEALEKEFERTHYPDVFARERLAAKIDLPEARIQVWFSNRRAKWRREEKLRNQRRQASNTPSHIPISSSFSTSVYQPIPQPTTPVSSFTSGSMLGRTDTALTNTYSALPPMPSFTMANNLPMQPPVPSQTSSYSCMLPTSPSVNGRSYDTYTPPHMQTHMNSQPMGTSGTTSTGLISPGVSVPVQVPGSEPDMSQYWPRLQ
# Sequence of Hepatocyte nuclear factor 6 (Homo sapiens) (Q9UBC0 whole entry, looked up, the tested form may be a part): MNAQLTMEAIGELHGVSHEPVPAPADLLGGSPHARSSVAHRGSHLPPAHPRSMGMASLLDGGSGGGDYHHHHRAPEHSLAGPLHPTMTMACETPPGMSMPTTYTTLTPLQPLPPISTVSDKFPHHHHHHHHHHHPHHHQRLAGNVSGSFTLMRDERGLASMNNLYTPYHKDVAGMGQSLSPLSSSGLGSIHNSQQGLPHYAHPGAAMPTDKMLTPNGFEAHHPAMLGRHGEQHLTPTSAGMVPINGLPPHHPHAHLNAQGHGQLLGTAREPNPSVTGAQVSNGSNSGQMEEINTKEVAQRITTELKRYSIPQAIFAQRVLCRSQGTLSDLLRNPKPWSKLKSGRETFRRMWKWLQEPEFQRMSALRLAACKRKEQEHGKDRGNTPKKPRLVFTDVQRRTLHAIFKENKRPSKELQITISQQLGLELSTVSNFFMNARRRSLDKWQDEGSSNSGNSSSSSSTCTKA
# Sequence of Transcription factor Sp1 (Homo sapiens) (P08047 whole entry, looked up): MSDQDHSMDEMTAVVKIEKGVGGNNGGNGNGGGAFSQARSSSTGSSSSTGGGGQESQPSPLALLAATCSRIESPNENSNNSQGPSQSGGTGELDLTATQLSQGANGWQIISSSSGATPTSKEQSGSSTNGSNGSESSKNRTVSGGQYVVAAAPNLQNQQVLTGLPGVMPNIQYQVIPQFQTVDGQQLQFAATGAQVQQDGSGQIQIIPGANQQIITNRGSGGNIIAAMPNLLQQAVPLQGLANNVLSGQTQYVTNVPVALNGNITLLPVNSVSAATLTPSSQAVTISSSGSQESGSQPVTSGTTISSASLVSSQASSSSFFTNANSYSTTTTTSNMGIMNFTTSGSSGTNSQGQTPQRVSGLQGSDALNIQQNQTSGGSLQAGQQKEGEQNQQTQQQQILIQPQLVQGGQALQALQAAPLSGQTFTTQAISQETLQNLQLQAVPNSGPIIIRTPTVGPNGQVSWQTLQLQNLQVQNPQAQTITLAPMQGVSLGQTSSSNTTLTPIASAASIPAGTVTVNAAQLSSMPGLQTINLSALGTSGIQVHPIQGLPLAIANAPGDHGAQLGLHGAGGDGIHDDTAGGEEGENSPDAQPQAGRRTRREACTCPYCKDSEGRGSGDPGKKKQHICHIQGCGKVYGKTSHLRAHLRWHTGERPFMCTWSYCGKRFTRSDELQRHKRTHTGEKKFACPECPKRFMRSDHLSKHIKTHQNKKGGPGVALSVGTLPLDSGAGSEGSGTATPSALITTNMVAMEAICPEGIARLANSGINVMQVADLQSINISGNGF
# Sequence of Signal transducer and activator of transcription 3 (Homo sapiens) (P40763 whole entry, looked up): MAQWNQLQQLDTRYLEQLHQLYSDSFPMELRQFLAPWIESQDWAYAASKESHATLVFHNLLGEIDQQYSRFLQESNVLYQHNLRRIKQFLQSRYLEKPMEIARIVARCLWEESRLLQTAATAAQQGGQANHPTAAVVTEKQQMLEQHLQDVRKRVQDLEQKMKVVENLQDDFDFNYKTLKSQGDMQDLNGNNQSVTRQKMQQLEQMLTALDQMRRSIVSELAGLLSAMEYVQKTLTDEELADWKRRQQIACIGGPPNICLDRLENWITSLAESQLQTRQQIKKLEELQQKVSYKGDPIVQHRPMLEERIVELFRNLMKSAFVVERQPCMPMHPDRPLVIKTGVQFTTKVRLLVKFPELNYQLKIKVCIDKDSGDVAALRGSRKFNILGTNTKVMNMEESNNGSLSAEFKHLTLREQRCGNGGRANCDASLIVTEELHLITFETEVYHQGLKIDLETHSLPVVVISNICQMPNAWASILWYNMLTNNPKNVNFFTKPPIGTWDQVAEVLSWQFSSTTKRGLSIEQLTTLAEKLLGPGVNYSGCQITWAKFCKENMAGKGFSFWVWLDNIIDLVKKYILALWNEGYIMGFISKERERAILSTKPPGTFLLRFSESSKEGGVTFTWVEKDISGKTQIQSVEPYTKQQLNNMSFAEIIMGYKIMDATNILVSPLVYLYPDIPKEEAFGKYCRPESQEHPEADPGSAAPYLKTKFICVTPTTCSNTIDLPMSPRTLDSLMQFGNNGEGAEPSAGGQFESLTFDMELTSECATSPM
# Sequence of Hypoxia-inducible factor 1-alpha (Homo sapiens) (Q16665 whole entry, looked up): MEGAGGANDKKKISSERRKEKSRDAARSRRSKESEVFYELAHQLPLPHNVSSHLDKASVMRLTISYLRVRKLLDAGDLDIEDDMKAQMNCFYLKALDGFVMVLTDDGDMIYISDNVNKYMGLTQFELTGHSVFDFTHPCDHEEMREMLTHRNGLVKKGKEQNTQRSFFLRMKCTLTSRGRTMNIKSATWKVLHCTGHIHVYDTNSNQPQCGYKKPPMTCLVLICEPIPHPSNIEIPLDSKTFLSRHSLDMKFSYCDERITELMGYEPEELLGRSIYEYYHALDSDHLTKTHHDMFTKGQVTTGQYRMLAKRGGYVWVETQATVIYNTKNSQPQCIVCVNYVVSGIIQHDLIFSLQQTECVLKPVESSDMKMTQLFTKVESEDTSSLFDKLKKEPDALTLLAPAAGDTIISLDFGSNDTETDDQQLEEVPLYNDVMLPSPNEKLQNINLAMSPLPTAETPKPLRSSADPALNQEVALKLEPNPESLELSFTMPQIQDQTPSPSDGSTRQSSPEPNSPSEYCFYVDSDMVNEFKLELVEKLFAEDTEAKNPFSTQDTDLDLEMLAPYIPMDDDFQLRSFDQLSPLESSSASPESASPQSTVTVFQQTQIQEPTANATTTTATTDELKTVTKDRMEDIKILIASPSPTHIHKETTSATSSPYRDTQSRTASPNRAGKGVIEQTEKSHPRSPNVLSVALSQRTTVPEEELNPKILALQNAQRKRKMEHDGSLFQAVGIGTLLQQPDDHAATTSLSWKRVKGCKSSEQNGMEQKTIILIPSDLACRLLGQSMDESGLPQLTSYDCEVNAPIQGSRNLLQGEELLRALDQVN
# Sequence of Bile acid receptor (Homo sapiens) (Q96RI1 whole entry, looked up): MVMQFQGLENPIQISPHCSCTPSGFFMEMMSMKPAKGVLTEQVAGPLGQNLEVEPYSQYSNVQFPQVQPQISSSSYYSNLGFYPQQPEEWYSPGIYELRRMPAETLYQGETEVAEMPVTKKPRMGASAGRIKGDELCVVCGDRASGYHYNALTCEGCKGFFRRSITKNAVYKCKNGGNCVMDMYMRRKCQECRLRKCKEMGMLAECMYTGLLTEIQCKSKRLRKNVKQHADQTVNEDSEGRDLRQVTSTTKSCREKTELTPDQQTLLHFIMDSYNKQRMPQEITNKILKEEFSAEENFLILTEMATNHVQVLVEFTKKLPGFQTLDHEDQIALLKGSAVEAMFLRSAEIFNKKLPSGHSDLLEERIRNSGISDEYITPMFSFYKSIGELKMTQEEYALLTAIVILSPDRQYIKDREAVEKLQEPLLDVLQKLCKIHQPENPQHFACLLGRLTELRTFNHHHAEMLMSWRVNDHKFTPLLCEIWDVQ
# Sequence of Heat shock factor protein 1 (Homo sapiens) (Q00613 whole entry, looked up, the tested form may be a part): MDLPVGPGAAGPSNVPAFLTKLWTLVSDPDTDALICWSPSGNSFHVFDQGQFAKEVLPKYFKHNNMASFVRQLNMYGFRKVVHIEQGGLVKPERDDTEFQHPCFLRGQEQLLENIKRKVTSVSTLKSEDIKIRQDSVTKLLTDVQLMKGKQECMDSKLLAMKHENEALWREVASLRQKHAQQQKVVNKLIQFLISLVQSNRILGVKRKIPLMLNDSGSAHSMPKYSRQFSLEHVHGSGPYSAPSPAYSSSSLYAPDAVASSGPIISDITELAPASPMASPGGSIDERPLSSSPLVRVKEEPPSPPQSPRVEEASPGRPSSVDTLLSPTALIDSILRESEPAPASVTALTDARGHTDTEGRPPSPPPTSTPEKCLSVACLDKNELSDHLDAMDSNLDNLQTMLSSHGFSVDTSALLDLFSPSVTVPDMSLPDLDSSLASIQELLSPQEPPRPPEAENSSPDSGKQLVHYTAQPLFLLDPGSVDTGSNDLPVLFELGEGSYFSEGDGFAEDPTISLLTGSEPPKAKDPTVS
compound,measurement,setting,value
O=c1[nH]sc2ccccc12,outcome,[1],inactive
same,outcome,[2],inactive
same,AC50,[3],33.4 µM (active)
same,outcome,[4],inactive
same,outcome,[5],inactive
same,AC50,[6],8.86 µM (active)
same,outcome,[7],inactive
same,AC50,[8],52.8 µM (active)
same,outcome,[9],inactive
same,outcome,[10],inactive
same,outcome,[11],inactive
same,AC50,[12],51.7 µM (active)
same,outcome,[13],inactive
same,outcome,[14],inactive
same,AC50,[15],42.9 µM (active)
same,outcome,[16],inactive
same,outcome,[17],inactive
same,outcome,[18],inactive
same,outcome,[19],inactive
same,AC50,[20],44.4 µM (active)
Cc1c2ccccc2c(C)c2c1ccc1ccccc12,AC50,[1],6.62 µM (active)
same,outcome,[2],inactive
same,outcome,[3],inactive
same,AC50,[4],55.3 µM (active)
same,outcome,[5],inactive
same,outcome,[6],inactive
same,outcome,[7],inactive
same,outcome,[8],inactive
same,outcome,[9],inactive
same,outcome,[10],inactive
same,outcome,[11],inactive
same,AC50,[12],2.42 µM (active)
same,outcome,[13],inactive
same,AC50,[14],54.8 µM (active)
same,AC50,[15],52.4 µM (active)
same,AC50,[16],6.93 µM (active)
same,outcome,[17],inactive
same,outcome,[18],inactive
same,outcome,[19],inactive
same,AC50,[20],53.4 µM (active)
CC1=CC(=O)/C(=C(/C)O)C(=O)O1,outcome,[1],inactive
same,outcome,[2],inactive
same,outcome,[3],inactive
same,outcome,[4],inactive
same,outcome,[5],inactive
same,outcome,[6],inactive
same,outcome,[7],inactive
same,outcome,[8],inactive
same,outcome,[9],inactive
same,outcome,[10],inactive
same,outcome,[11],inactive
same,outcome,[12],inactive
same,outcome,[13],inactive
same,outcome,[14],inactive
same,outcome,[15],inactive
same,outcome,[16],inactive
same,outcome,[17],inactive
same,outcome,[18],inactive
same,outcome,[19],inactive
same,outcome,[20],inactive
CCOC(=O)O[C@H](C)OC(=O)c1ccc2c(c1)cc(C(=O)NC1CCN(C(C)C)CC1)n2Cc1cc(-c2ccc(Cl)s2)on1,outcome,[1],inactive
same,outcome,[2],inactive
same,outcome,[3],inactive
same,outcome,[4],inactive
same,outcome,[5],inactive
same,AC50,[6],20.9 µM (active)
same,outcome,[7],inactive
same,outcome,[8],inactive
same,AC50,[9],51.1 µM (active)
same,outcome,[10],inactive
same,outcome,[11],inactive
same,outcome,[12],inactive
same,outcome,[13],inactive
same,outcome,[14],inactive
same,outcome,[15],inactive
same,AC50,[16],60 µM (active)
same,AC50,[17],33 µM (active)
same,outcome,[18],inactive
same,outcome,[19],inactive
same,outcome,[20],inactive
CN(C)C(=O)C1(N2CCCCC2)CCN(CC[C@@]2(c3ccc(Cl)c(Cl)c3)CN(C(=O)c3ccccc3)CCO2)CC1,outcome,[1],inactive
same,outcome,[2],inactive
same,outcome,[3],inactive
same,outcome,[4],inactive
same,outcome,[5],inactive
same,AC50,[6],1.01 µM (active)
same,outcome,[7],inactive
same,outcome,[8],inactive
same,outcome,[9],inactive
same,outcome,[10],inactive
same,outcome,[11],inactive
same,AC50,[12],0.17 µM (active)
same,outcome,[13],inactive
same,outcome,[14],inactive
same,outcome,[15],inactive
same,AC50,[17],0.436 µM (active)
same,outcome,[18],inactive
same,outcome,[19],inactive
same,AC50,[20],0.98 µM (active)
